Bioassay records deposited in PubChem by National Center for Advancing Translational Sciences (NCATS).
TexasRed fluor: Texas Red fluorescence interference in TRb-SRC2 counter-screen | TRb/SRC2 Texas Red total fluorescence interference | Potency, µM (series often up to 106 µM), without a hit: at the highest dose fluorescence change, negative = quenching | actives 0.29% (n = 280,000); active means well fitted curve in either direction with a large enough effect; inconclusive means small, poorly fitted or top-dose-only effect; further: potency means the concentration at half of the fitted maximal effect; on the % scale 0 is the no-effect control and ±100 the full control effect
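Flags fluorescent or light-absorbing compounds by total fluorescence, S + 2P, at 555 nm excitation and 632 nm emission. Mixture: 20 nM Texas Red SRC2 peptide, 0.6 uM human TRb LBD, 1 uM T3, 5% DMSO; compound exposure 5 h at ambient temperature.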
NPSR antag: antagonists of human neuropeptide S receptor cAMP signaling; Potency, µM (highest dose often 38.3 µM), without a hit: top-dose activity change, negative = inhibition, usual class: inhibitors; Q6W5P4; actives 1% (n = 220,000); CHO-NPSR cells, cAMP TR-FRET, antagonist mode; further: potency means the concentration at half of the fitted maximal effect; on the % scale 0 is the no-effect control and ±100 the full control effect; nearly all actives have a fitted effect of over 50% in size
TSHR antag: antagonists of human thyroid stimulating hormone receptor | P16473 | TSHR-expressing cells, TSH-stimulated cAMP HTRF, 2 h; active compounds read low | activity change, negative = inhibition, % at 11.5 µM | actives 0.2% (n = 330,000);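 active means activity change below a set negative limit, meaning inhibition stronger than a set level, cut at about -70% in these data; inconclusive means activity change between two set negative limits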; further: on the % scale 0 is the no-effect control and ±100 the full control effect
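TSHR-expressing cells were treated with compounds, then stimulated with TSH at EC80 (4nM final) for 2 hours at 37 deg C. Cellular cAMP was measured by HTRF competition between lysate cAMP and cAMP-d2 for a cryptate-labelled anti-cAMP antibody.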
TCR activator: activators of T cell receptors. Potency, µM (series often up to 9.22 µM), inactives show top-dose activation of IL-2 secretion, most hits filed as activators. primary human leukocytes, anti-CD3, IL-2 HTRF, 48 h. 330,000 tested, under 10 active; further: % of control where 0% means no effect
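TCR engagement came from a-CD3 beads alone, with compounds added to primary human leukocytes for 48 hr. Secreted IL-2 bridged europium cryptate- and d2-labelled anti-IL-2 antibodies, giving FRET emission at 665nm after 320nm excitation.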
TRb-SRC2 inh: disrupts binding of human TR beta to SRC2. P10828. TRbeta-SRC2 peptide binding, fluorescence polarization; receptor liganded with 1 µM T3. Potency, µM (highest dose often 106 µM), for inactives: at the highest dose activity change, negative = inhibition, most hits filed as inhibitors. actives 0.065% (n = 280,000). AID 1469;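 further: potency means the concentration at half of the fitted maximal effect; plate controls were bound peptide for no effect and peptide without receptor for full effect; nearly all actives have a fitted effect of over 50% in size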
Target sequence (P10828 whole entry, looked up): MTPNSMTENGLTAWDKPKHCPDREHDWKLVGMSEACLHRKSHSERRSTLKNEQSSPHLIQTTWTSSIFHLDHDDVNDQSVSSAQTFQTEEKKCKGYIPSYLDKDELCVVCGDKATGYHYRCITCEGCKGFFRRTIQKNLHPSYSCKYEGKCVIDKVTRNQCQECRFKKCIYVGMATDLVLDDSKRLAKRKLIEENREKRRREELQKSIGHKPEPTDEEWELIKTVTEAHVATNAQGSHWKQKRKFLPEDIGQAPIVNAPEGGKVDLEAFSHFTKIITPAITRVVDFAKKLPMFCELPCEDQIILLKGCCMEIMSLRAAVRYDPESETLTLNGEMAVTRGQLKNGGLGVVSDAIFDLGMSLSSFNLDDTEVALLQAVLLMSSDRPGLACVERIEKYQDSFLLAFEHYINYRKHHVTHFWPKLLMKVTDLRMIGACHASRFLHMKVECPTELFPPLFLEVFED
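Read-out is fluorescence polarization (555 nm excitation, 632 nm emission) of a Texas Red SRC2 coactivator peptide; loss of signal reflects blocked binding to human TRb ligand-binding domain in the presence of 1 uM T3.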
Coupling enz: inhibits coupling enzyme system, counter-screen for aldolase hits | coupling enzyme system counterscreen, AmpLite Red fluorescence | activity change, negative = inhibition, % at 58.2 µM, hits read low | actives 0.67% (n = 290,000) | AID 2472; in the data active means activity change below about -30%; further: on the % scale 0 is the no-effect control and ±100 the full control effect
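Activity here indicates interference with the coupling reaction, not aldolase inhibition. Compounds at 57.5 uM final met coupling enzymes for 10 min at RT; substrate and AmpLite Red detection followed, with a 525/598 nm fluorescence read after 20 min.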
Active calls of the source: *; u = inconclusive; x = not tested or not shown; ! = not confirmed by another sample; [ ] = dose if it differs, or a comment. Rows were chosen to be rich in hits. Some 1% of all compounds tested hit in one or more screens of this group. Unless noted, the call rests on the fitted dose curve; in most records, active means well fitted curve in the direction sought with a large enough effect; inconclusive means small, poorly fitted or top-dose-only effect, or another doubt; inactive means no such curve, though single readings can be large; an effect the other way counts as inactive or inconclusive.

SMILES | TexasRed fluor | NPSR antag | TSHR antag | TCR activator | TRb-SRC2 inh | Coupling enz
CCc1cccc(C)c1NC(=O)c1cn2c3c(ccc(Cl)c3c1=O)OC(C)C2 (configuration not stated) | 100µM*[quencher] | x | x | x | -19% | x
CCCCn1c(NC(=O)c2ccco2)c(S(=O)(=O)c2ccc(C)cc2)c2nc3ccccc3nc21 | -9% | -47% | 5 | -17% | -29% | -25
COc1cc(C2CC(=O)Oc3ccc(O)cc32)cc(OC)c1OC (configuration not stated) | -3% | x | x | x | -1% | -3
NS(=O)(=O)c1ccc(CNC(=O)c2cc(-c3cccnc3)nc3ccc(Cl)cc23)cc1 | x | x | -4 | -1% | x | x
CCn1c(=O)c(C(=O)Nc2nc3ccccc3[nH]2)c(O)c2ccccc21 | 1% | 3.2µM* | u | -6% | 9% | 0
COc1ccc(C(=O)NCc2ccc3c(c2)cc(C)n3C)cc1OC | -2% | -1% | -2 | -4% | 1% | -8
COc1ccc(CCNc2nc(SCc3ccccc3Cl)nc3ccccc23)cc1OC | -19% | x | x | x | 2% | x
O=c1cc2oc3cc(O)c(O)cc3c(-c3ccccc3O)c-2cc1O | 40µM*[fluorescent] | 11%[7.67 µM] | -6 | 2% | 18µM* | -24
Cc1c(C(=O)N2CCCC2)oc2c1-c1[nH]ncc1CC2 | -1% | 23% | 4 | -6% | 1% | -49*
CN(C)CCOCCN(C)C | -6%[201 µM] | x | x | x | -1%[201 µM] | x
CN(C)c1ccc(/C=C/C=C2/SC(=S)N(c3ccccc3)C2=O)cc1 | 3.2µM*[fluorescent] | u | 0 | 14% | u | -9
Cc1ccsc1/C=N/NC(=O)CSCc1ccc(Cl)cc1 | 3% | -5%[46.1 µM] | 0 | 4% | -9% | -34*
S=C(NCCN1CCOCC1)N/N=C/c1cccs1 | x | x | -3 | -3% | x | 1
CCCN1CC=C2C(C#N)=C(N)C(C#N)(C#N)C(c3cccc(OC)c3OC)C2C1 (configuration not stated) | 2% | -16%[46.1 µM] | -3 | -4% | -7% | -5
Cc1ccsc1C1C2=C(CCCC2=O)Nc2ncnn21 (configuration not stated) | -5% | -11%[46.1 µM] | 2 | -5% | 6% | -30*
COc1ccc(C2CC(O)(c3ccccc3)Oc3cc(OC)c(OC)c(OC)c32)cc1 (configuration not stated) | -6% | u | -29 | -5% | 8% | -39*!
O=[N+]([O-])c1cc(Br)c(O)c(/C=N/Nc2nnnn2-c2cccc3ccccc23)c1 | -19% | u | -75* | 2% | 12% | 0
Cc1cc(Nc2cccc(O)c2)c2cccc(Br)c2n1 | 2% | x | x | x | 7% | x
O=C(Cn1cc(/C=C\[N+](=O)[O-])c2ccccc21)Nc1ccccc1 | -4% | 13µM* | 11 | 11% | -1% | 0
Cc1ccc(C2NC(=O)NC3=C2CCc2ccccc23)cc1 (configuration not stated) | 2% | -27%[46.1 µM] | 1 | 1% | 4% | -40*
Cc1nn(Cc2nc(-c3cccs3)no2)c(C)c1Br | -3% | -13%[46.1 µM] | -72* | -3% | 5% | 2
COc1ccc(CN2C=C3C(=O)C(C)(OC(=O)C4CCCC4)C(=O)C=C3C=C2c2ccsc2)cc1 (configuration not stated) | 0%[11.2 µM] | -22% | -2 | 6% | 6%[11.2 µM] | -4
O=C(O)c1ccnc(C(=O)O)c1 | 1% | -2%[46.1 µM] | 22 | x | -18% | -72*
CCOC(=O)c1ccc2oc(=O)n(Cc3ccccc3)c2c1 | 0% | x | x | x | -4% | x
Cc1ccccc1Nc1scc(-c2ccc(Cl)cc2)[n+]1-c1ccccc1C | -8% | 7.9µM* | -14 | -5% | 0% | 0
SMILES | TexasRed fluor | NPSR antag | TSHR antag | TCR activator | TRb-SRC2 inh | Coupling enz
Nc1nc(SCC(=O)C23CC4CC(CC(C4)C2)C3)n[nH]1 | 4% | -1%[46.1 µM] | -76* | 0% | -6% | 0
O=C1CN(C(=O)Cc2ccc(F)cc2)C(c2ccccc2)c2cc(Br)ccc2N1 (configuration not stated) | -4% | x | x | x | 9% | x
Cc1ccc(N=Nc2c(O)ccc3ccccc23)c(C)c1 | 45µM*[fluorescent] | x | x | x | 40µM* | x
CN1c2ccccc2N(C)C1(C)c1ccccc1 | -5% | -8% | 35 | 5%[46.1 µM] | -4% | -1
Cc1ccccc1-c1cc(N(C)C)ncn1 | x | x | x | x | x | 1
CCCCCCc1ccc(N)cc1 | 1%[201 µM] | x | x | x | -8%[201 µM] | x
O=C1/C(=N\S(=O)(=O)c2cccs2)C([n+]2ccccc2)=C([O-])c2ccccc21 | -1% | -11% | 25 | -5% | 1% | -51*
NC(=O)c1cc(S(=O)(=O)NCc2cccc(Br)c2)cs1 | 0% | x | 5 | 5% | 0% | x
c1ccc(-n2cnc3cc(NCc4ccncc4)ccc32)cc1 | -6% | u | 3 | 0% | 8% | -42*
CC1CCN(S(=O)(=O)c2ccc3c(c2)CCN3C(=O)Nc2ccc(Br)cc2)CC1 | -1% | x | x | x | 5% | x
COc1ccccc1/C=N/NC(=O)CO | -5% | 6% | 4 | -7% | -4% | -2
CN(C)C1CCN(CCCOc2ccc(-c3ccc(C#N)cc3)cc2)C1 (configuration not stated) | -9% | x | x | x | -2% | 1
COCCNC(=S)Nc1ccc2nsnc2c1 | -1% | -13% | 9 | 23%[46.1 µM] | -3% | -43*
COc1ccc2nc(N3CCCC3)c(C#N)cc2c1 | -3% | 14%[46.1 µM] | 13 | -3% | -6% | -6
CC(C)OCCCNC(=S)Nc1ccc(S(N)(=O)=O)cc1 | -2% | 15% | -13 | -9%[46.1 µM] | 5% | -65*
COC(=O)c1ccc(NC(=O)C(C)Sc2nc(=O)cc(N)n2CCc2ccccc2)cc1 (configuration not stated) | 18µM*[quencher] | x | x | x | -8% | x
O=[N+]([O-])c1cc(Br)c(O)c(C=Nc2ccc(N3CCOCC3)cc2)c1 | -3% | -22% | -86* | 3% | 8% | -3
Cc1ccc(NC2=C(Cl)C(=O)c3ccccc3C2=O)cc1 | -1% | -29%[46.1 µM] | 6 | 0%[46.1 µM] | -1% | -22
